Measured values reported in the supplement of paper PMC13380429.

What was measured:
[1] = test system: Vero E6 infected with SARS-CoV-2; assay: morphology score (similarity to uninfected cells); higher = more like uninfected cells; conditions: 24 h
[2] = test system: Vero E6 infected with SARS-CoV-2; assay: SARS-CoV-2 infection rate relative to infected DMSO; higher = more infection, active = 60 or less; conditions: 24 h

Row | SMILES | morphology score [1] | SARS-CoV-2 infection rate [2]
1 | CCN1CCN(c2cc(-c3ccc(F)cc3)c3c(n2)CCCCCC3)CC1 [blonanserin] (10 µM) | 0.248 | 107% (inactive)
2 | NC1=NCC2c3ccccc3Cc3ccccc3N12 (stereo not given) [epinastine] (10 µM) | 0.0427 | 114% (inactive)
3 | CO[C@H]1/C=C/O[C@@]2(C)Oc3c(C)c(O)c4c(O)c(cc(O)c4c3C2=O)NC(=O)/C(C)=C\C=C\[C@H](C)[C@H](O)[C@@H](C)[C@@H](O)[C@@H](C)[C@H](OC(C)=O)[C@@H]1C [rifamycin-sv] (10 µM) | 0.117 | 94.2% (inactive)
4 | CCCC(CCC)C(=O)NCC(N)=O [valrocemide] (10 µM) | 0.062 | 108% (inactive)
5 | Cc1cc(C)cc(C(=O)N(C)[C@H](Cc2ccc(-c3ccccc3)cc2)C(=O)N[C@@H](Cc2c[nH]c3ccccc23)C(=O)O)c1 (10 µM) | 0.0271 | 95% (inactive)
6 | O=c1[nH]ccc2cc(OC3CCNCC3)ccc12 (10 µM) | 0.27 | 110% (inactive)
7 | CN(C)C(=O)Oc1cccc([N+](C)(C)C)c1 [neostigmine] (10 µM) | -0.107 | 112% (inactive)
8 | CC(C)(C)[C@]1(O)CC2OC(=O)CC23C(=O)OC2OC(=O)[C@H](O)C231 (stereo not given in full) [bilobalide] (10 µM) | 0.0342 | 110% (inactive)
9 | CCCC(=O)OCOC(=O)C1=C(C)NC(C)=C(C(=O)OC)C1c1cccc(Cl)c1Cl (stereo not given) [cleviprex] (10 µM) | 0.0656 | 102% (inactive)
10 | CCCCCCCCCCCCCCCCCCCCCCCCCCCCO [1-octacosanol] (10 µM) | 0.118 | 100% (inactive)
11 | O=S1(=O)CCN(CN2CCS(=O)(=O)NC2)CN1 [taurolidine] (10 µM) | -0.0437 | 109% (inactive)
12 | CCCCCCN(CCCCCC)C(=O)Cc1c(-c2ccc(Cl)cc2)[nH]c2ccc(Cl)cc12 (10 µM) | -0.00824 | 103% (inactive)
13 | CC(C)(C)C(=O)/C(=N/c1ccc(Cl)cc1)NNc1ccc(Cl)cc1 (10 µM) | -0.145 | 114% (inactive)
14 | Clc1ccc(C(Cn2ccnc2)OCc2ccsc2Cl)c(Cl)c1 (stereo not given) [tioconazole] (10 µM) | -0.0375 | 106% (inactive)
15 | N#C[C@@H]1C[C@@H]2C[C@@H]2N1C(=O)[C@@H](N)C12CC3CC(CC(O)(C3)C1)C2 (10 µM) | -0.0311 | 105% (inactive)
16 | C[C@]12CCC(=O)C[C@@H]1CC[C@@H]1[C@@H]2CC[C@]2(C)C=CC[C@@H]12 [androstenone] (10 µM) | -0.064 | 112% (inactive)
17 | CN1CCC[C@@H]1CCO[C@](C)(c1ccccc1)c1ccc(Cl)cc1 [clemastine] (10 µM) | 0.677 | 26.5% (active)
18 | O=c1[nH]c2ccccc2n1CCCN1CCC(n2c(=O)[nH]c3cc(Cl)ccc32)CC1 [domperidone] (10 µM) | 0.00154 | 110% (inactive)
19 | CCC(=O)[C@@]1(C)[C@H](C)C[C@H]2[C@@H]3CCC4=CC(=O)C=C[C@]4(C)[C@H]3[C@@H](O)C[C@@]21C [rimexolone] (10 µM) | 0.134 | 98.5% (inactive)
20 | COc1cc2c3cc1Oc1cc(ccc1O)C[C@@H]1c4c(cc(OC)c(O)c4Oc4ccc(cc4)C[C@@H]3N(C)CC2)CC[N+]1(C)C [tubocurarine] (10 µM) | -0.0274 | 110% (inactive)
21 | N=C(N)NC(=O)c1nc(Cl)c(N)nc1N [amiloride] (10 µM) | 0.1 | 98% (inactive)
22 | CN(C)CCOC(c1ccccc1)c1ccccc1 [diphenhydramine] (10 µM) | 0.203 | 86.5% (inactive)
23 | Cc1cnc(Nc2ccc(OCCN3CCCC3)cc2)nc1Nc1cccc(S(=O)(=O)NC(C)(C)C)c1 [fedratinib] (0.833333 µM) | -0.054 | 99.5% (inactive)
24 | CC(C)/N=c1\cc2n(-c3ccc(Cl)cc3)c3ccccc3nc-2cc1Nc1ccc(Cl)cc1 [clofazimine] (10 µM) | 0.422 | 64% (inactive)
25 | O=C(O)Cc1cccnc1C(=O)O [homoquinolinic-acid] (10 µM) | 0.0575 | 102% (inactive)

Row | SMILES | morphology score [1] | SARS-CoV-2 infection rate [2]
26 | C[C@H](c1ccc2ccc(OC3CCC(C(F)(F)F)CC3)c(C(F)(F)F)c2c1)N1C2CCC1CC(C(=O)O)C2 (stereo not given in full) [autotaxin-modulator-1] (10 µM) | 0.317 | 91% (inactive)
27 | CC(C)[C@](O)(c1ccc2cc(OC(F)F)c(OC(F)F)cc2c1)c1c[nH]nn1 (10 µM) | 0.165 | 102% (inactive)
28 | CC(C)Oc1cccc(CC(=O)N2CCC[C@](CC[N+]34CCC(c5ccccc5)(CC3)CC4)(c3ccc(Cl)c(Cl)c3)C2)c1 (10 µM) | 0.0196 | 110% (inactive)
29 | CCCc1c(OCC(O)COc2ccc3c(=O)cc(C(=O)O)oc3c2CCC)ccc(C(C)=O)c1O (stereo not given) (10 µM) | 0.197 | 99.5% (inactive)
30 | Cc1ccc(-n2nc(C(C)(C)C)cc2NC(=O)NCc2cc(F)ccc2Oc2ccc3c(cnn3CCO)c2)cc1 [pexmetinib] (0.833333 µM) | 0.226 | 105% (inactive)
31 | FC(F)(F)c1ccc(CNc2ccc(Cc3c[nH]c4ncccc34)cn2)cc1 (10 µM) | 0.0358 | 110% (inactive)
32 | CCOC(=O)c1ccc(N)cc1 [benzocaine] (10 µM) | -0.0142 | 112% (inactive)
33 | CN(C)CCCN1c2ccccc2Sc2ccccc21 [promazine] (10 µM) | 0.41 | 91.5% (inactive)
34 | NC1(Cc2ccc(Cl)cc2)CCN(c2ncnc3[nH]ccc23)CC1 (0.833333 µM) | 0.535 | 99.5% (inactive)
35 | Cc1ccc(O)c(N=Nc2ccccc2)n1 (10 µM) | 0.26 | 81% (inactive)
36 | CC1(C)[C@@H](OC(=O)CCC(=O)O)CC[C@]2(C)[C@H]3C(=O)C=C4[C@@H]5C[C@@](C)(C(=O)O)CC[C@]5(C)CC[C@@]4(C)[C@]3(C)CC[C@@H]12 (10 µM) | 0.0746 | 106% (inactive)
37 | O=C1OC(OC(=O)c2cccnc2Nc2cccc(C(F)(F)F)c2)c2ccccc21 (stereo not given) [talniflumate] (10 µM) | -0.0899 | 108% (inactive)
38 | CN(C)C[C@H](O)Cn1c2ccc(Br)cc2c2cc(Br)ccc21 (racemic) [wiskostatin] (0.833333 µM) | 0.146 | 110% (inactive)
39 | CC(C)[C@@H]1CC[C@@H](C)C[C@H]1O [levomenthol] (10 µM) | -0.181 | 108% (inactive)
40 | CC(=O)c1ccc(S(=O)(=O)NC(=O)NC2CCCCC2)cc1 [acetohexamide] (10 µM) | 0.11 | 100% (inactive)
41 | CC[C@@H]1C(=O)OC[C@@H]1Cc1cncn1C [pilocarpine] (10 µM) | -0.105 | 110% (inactive)
42 | C=C(C)[C@@H]1CC[C@]2(CO)CC[C@]3(C)[C@H](CC[C@@H]4[C@@]5(C)CC[C@H](O)C(C)(C)[C@@H]5CC[C@]43C)[C@@H]12 (10 µM) | 0.000891 | 99.5% (inactive)
43 | COc1cc(/C=C/C(=O)O)ccc1O [ferulic-acid] (10 µM) | -0.0443 | 110% (inactive)
44 | Nc1nc(=O)[nH]cc1F [flucytosine] (10 µM) | -0.016 | 107% (inactive)
45 | N=C(C[C@@H](O)COc1ccccc1-c1ccccc1)N1CCCCC1 (10 µM) | 0.0845 | 104% (inactive)
46 | CC/C(=C(/c1ccc(OCCN(C)C)cc1)c1cccc(O)c1)c1ccccc1 [droloxifene] (10 µM) | 0.73 | 24% (active)
47 | Cc1nc2ccc(Oc3ccc(F)cc3)cc2c(=O)n1C[C@H]1CCCN(C(C)C)C1 (10 µM) | 0.295 | 76% (inactive)
48 | O=C(O)c1ccc(Nc2ncc3c(n2)-c2ccc(Cl)cc2C(c2c(F)cccc2F)=NC3)cc1 (10 µM) | 0.00168 | 109% (inactive)
49 | O=S1(=O)N[C@H]2CCCN2c2ccccc21 (10 µM) | 0.0127 | 104% (inactive)
50 | O=C(O)[C@H](Cc1ccc(Nc2nccc3ccncc23)cc1)NC1=C(Br)C(=O)C12CCCCC2 (10 µM) | 0.0401 | 98% (inactive)
